Data published in PMC5540273 (PLoS ONE, 2017).

These compounds were tested on PAK6. Settings: concentration: 1 μM, replicates: in singlicate; n = 1.
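Note: KINOMEscan kinase panel screen.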

SMILES | %Inh [%]
Cl.c1ccc(-c2ccc3c(Nc4ccc5[nH]ccc5c4)ccnc3c2)nc1 [GW440138] | 0
O=C(Nc1ccccc1F)NC1CCN(c2ccnc(Nc3ccc(F)cc3)n2)CC1 [GSK1379800] | 0
Cc1cccc(NC(=O)Nc2ccc(Oc3ncnc4ccn(C)c34)cc2)c1 | 0
COc1cccc(C2=C(Nc3ccc(Cl)c(C(=O)O)c3)C(=O)NC2=O)c1 [SB-390769] | 6
COc1cccc(-c2ccc3c(NC(=O)C4CC4)n[nH]c3n2)c1 [SB-710903] | 0
CN1CCN(CCCNc2nccc(-c3c(-c4ccc(F)cc4)nn4cc(C(F)(F)F)ccc34)n2)CC1 [GW621581] | 0
COCCOCCOc1cc2ncc3c4ccc(C#N)cc4[nH]c3c2cc1OC | 10
O=C(Nc1cccc(-c2nn3ncccc3c2-c2ccnc(Nc3ccccc3)n2)c1)c1c(F)cccc1F [GSK198271] | 1
c1ccc(-c2n[nH]cc2Nc2ccnc3ccccc23)nc1 [GW694077] | 0
COC(=O)Nc1nc2ccc(Oc3ccc(NC(=O)Nc4cc(C(F)(F)F)ccc4F)cc3)cc2n1C.Cl [GW692089] | 0
Cn1cc(-c2ccc3c(c2)CCN3C(=O)Cc2cccc(Cl)c2)c2c(N)ncnc21 [GSK2606590] | 0
CC(C)(C)c1ccc2nccc(Nc3cccc(O)c3)c2c1 [GW856795] | 0
COc1cc(Nc2nccc(N3CCC(NC(=O)Nc4cccc(C(C)=O)c4)C3)n2)cc(OC)c1OC (stereo not drawn) [GSK1379753] | 7
O=C(Nc1n[nH]c2nc(-c3ccc(O)cc3)ccc12)C1CC1 [SB-710363] | 0
c1ccc(-c2cnc3nccnn23)cc1 [AH20685] | 0
CN(C)Cc1ccc(-c2ccc3c(Nc4ccc(Oc5ccccn5)cc4)ccnc3c2)o1 [GW567148] | 0
NCCCC(NC(=O)c1cc(Br)c(-c2ccnc3[nH]ccc23)s1)c1ccccc1.O=C(O)C(F)(F)F.O=C(O)C(F)(F)F (stereo not drawn) [GSK1287544] | 56
CCS(=O)(=O)c1ccc(OC)c(Nc2nccc(-c3c(-c4cccc(NC(=O)c5c(F)cccc5F)c4)nn4ncccc34)n2)c1 [GSK326180] | 11

SMILES | %Inh [%]
Cl.Cl.NCC(NC(=O)c1cc(-c2ccccc2)c(-c2ccnc3[nH]ccc23)s1)c1ccccc1 (stereo not drawn) [GSK1321561] | 12
Clc1ccc(-c2nn3ncccc3c2-c2ccnc(Nc3ccc4c(c3)OCCO4)n2)cc1 [GW829116] | 2
Cc1ccc(C)c(NC(=O)NC2CCN(c3ccnc(Nc4ccc(F)cc4)n3)C2)c1 (stereo not drawn) [GSK1379720] | 0
CN1CCN(Cc2cccc(-c3ccc4c(Nc5ccc(Oc6ccccc6)cc5)ccnc4c3)c2)CC1 [GW578342] | 0
O=C(O)C(F)(F)F.O=C(O)C(F)(F)F.O=c1[nH]ccc2nc(N[C@@H]3CCCNC3)nc(Nc3ccc(S(=O)(=O)N4CCOCC4)cc3)c12 [GSK2177277] | 97.9
COc1cc(Nc2nccc(-c3c(-c4cccc(NC(=O)c5c(F)cccc5F)c4)nn4ncccc34)n2)cc(OC)c1OC [GSK327238] | 11
O=C(NC1CCN(c2ccnc(Nc3ccc(F)cc3)n2)C1)c1cc2ccccc2s1 (stereo not drawn) [GSK1379716] | 0
Cl.c1ccc(-c2ccc3c(Nc4ccc5[nH]ncc5c4)ccnc3c2)nc1 [GW440137] | 3
COc1cc(Nc2ncc3c(C)nc(-c4cc5ccccc5[nH]4)n3n2)cc(OC)c1OC [GW869516] | 23
CCCCc1nn2ncccc2c1-c1ccnc(Nc2ccc(N3CCN(C)CC3)cc2)n1 [GW684941] | 48
C[C@@H](Oc1cc(-n2cnc3cc(-c4ccnc(NCCS(C)(=O)=O)c4)ccc32)sc1C(N)=O)c1ccccc1Cl [GSK907232] | 0
O=C(Nc1cccc(-c2nn3ccccc3c2-c2ccnc(Nc3cccc(F)c3)n2)c1)c1c(F)ccc(F)c1Cl [GSK357952] | 0
CCc1ccc(-c2ccc3c(c2)-c2c(cnn2C)S(=O)(=O)N3C)cc1 | 9
O=C(Nc1cccc(-c2nn3ccccc3c2-c2ccnc(Nc3cccc(C(F)(F)F)c3)n2)c1)c1c(F)cccc1F [GSK292658] | 0
Cl.NC(=O)c1cccc(Nc2nccc(Nc3ccc(Oc4c(Cl)cccc4Cl)c(Cl)c3)n2)c1 [GW659009] | 0
COc1ccc(CNC(=O)NC2CCN(c3ccnc(Nc4ccc(F)cc4)n3)CC2)cc1 [GSK1379788] | 0
COc1ccc(Nc2nccc(NCCNC(=O)c3cc4ccccc4s3)n2)cc1 [GSK1379896] | 1
O=c1[nH]cc(-c2ccc(N3CCOCC3)cc2)c2sc(-c3cn[nH]c3)cc12 [GSK2276055] | 17
